Data from PubChem BioAssay (Tox21).
Records with an inconclusive call do not appear. Activity calls are given as the source filed them. Calls follow the shape of the dose curve; as a rule, active = well fitted curve in the direction sought with a large enough effect in the repeat runs; inconclusive = weak or mixed curves; inactive = no such curve, though single readings can be large; an effect the other way counts as inactive or inconclusive.

Tests used:
[1] = qHTS RealTime-Glo MT Cell Viability Assay in HEK293 cells - 32 hour (AID 1224868); also: top concentration of the series differs between compounds; nearly all actives have a fitted effect of over 50% in size
In short: (§1)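 Quantitative high-throughput screen of the Tox21 10K library in HEK293: cells and RealTime-Glo reagents plated together, compound added at 5 h, luminescence monitored through 40 h at 37 C.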

[2] = A CellTox Green Cytotoxicity Assay to monitor cytotoxicity in HEK293 cells - 0 hour (AID 1224869); also: nearly all actives have a fitted effect of over 50% in size
In short: (§2)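 HEK293 cells, 600/well, were preincubated 5 hours and then exposed to compounds at 37 C for up to 40 hours. A cell-impermeant cyanine dye staining dead-cell DNA was read by fluorescence at 0, 8, 16, 24, 32 and 40 h time points.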

[3] = qHTS RealTime-Glo MT Cell Viability Assay in HepG2 cells - 40 hour (AID 1224870); also: nearly all actives have a fitted effect of over 50% in size
In short: (§3)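 HepG2 cells mixed with RealTime-Glo MT reagents (NanoLuc plus cell-permeant prosubstrate) were seeded at 600 cells/well, incubated 5 h at 37 C/5% CO2, then pinned with compounds in DMSO; nonlytic luminescence tracked viability during 40 h treatment.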

[4] = A CellTox Green Cytotoxicity Assay to monitor cytotoxicity in HEK293 cells - 40 hour (AID 1224871); also: nearly all actives have a fitted effect of over 45% in size
In short: as §2

[5] = qHTS RealTime-Glo MT Cell Viability Assay in HEK293 cells - 16 hour (AID 1224872); also: top concentration of the series differs between compounds; nearly all actives have a fitted effect of over 50% in size
In short: as §1

[6] = qHTS RealTime-Glo MT Cell Viability Assay in HepG2 cells - 8 hour (AID 1224873); also: nearly all actives have a fitted effect of over 55% in size
In short: as §3

[7] = qHTS RealTime-Glo MT Cell Viability Assay in HEK293 cells - 40 hour (AID 1224874); conditions: RealTime-Glo luminescence, stronger effect = lower value; also: nearly all actives have a fitted effect of over 50% in size
In short: (§4)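 600 cells/well were plated with the nonlytic NanoLuc/prosubstrate reagent, pre-incubated 5 h, then given 23 nL of compound in DMSO. Incubation at 37 C for 40 h, with luminescence from viable-cell-reduced substrate read repeatedly from 0 h.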

[8] = A CellTox Green Cytotoxicity Assay to monitor cytotoxicity in HEK293 cells - 24 hour (AID 1224875); also: series mostly up to about 77 µM; nearly all actives have a fitted effect of over 45% in size
In short: as §2

[9] = A CellTox Green Cytotoxicity Assay to monitor cytotoxicity in HepG2 cells - 16 hour (AID 1224876); also: nearly all actives have a fitted effect of over 45% in size
In short: (§5)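 HepG2 cells, 600/well, preincubated 5 h with CellTox Green dye, then exposed to Tox21 compounds in DMSO at 37 C for up to 40 h. Dead-cell DNA fluorescence read at the indicated time point.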

[10] = qHTS RealTime-Glo MT Cell Viability Assay in HepG2 cells - 32 hour (AID 1224877); also: nearly all actives have a fitted effect of over 55% in size
In short: (§6)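 Compound treatment began 5 h after plating HepG2 cells (600/well) with NanoLuc luciferase and prosubstrate. Plates stayed at 37 C for 40 h; luminescence was captured at six time points, 0 h through 40 h.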

[11] = A CellTox Green Cytotoxicity Assay to monitor cytotoxicity in HepG2 cells - 24 hour (AID 1224878); also: nearly all actives have a fitted effect of over 45% in size
In short: as §5

[12] = qHTS RealTime-Glo MT Cell Viability Assay in HEK293 cells - 0 hour (AID 1224880)
In short: as §4

[13] = A CellTox Green Cytotoxicity Assay to monitor cytotoxicity in HEK293 cells - 32 hour (AID 1224881); also: nearly all actives have a fitted effect of over 40% in size
In short: as §2

[14] = A CellTox Green Cytotoxicity Assay to monitor cytotoxicity in HepG2 cells - 0 hour (AID 1224882); also: nearly all actives have a fitted effect of over 35% in size
In short: as §5

[15] = A CellTox Green Cytotoxicity Assay to monitor cytotoxicity in HepG2 cells - 32 hour (AID 1224883); also: nearly all actives have a fitted effect of over 50% in size
In short: as §5

[16] = A CellTox Green Cytotoxicity Assay to monitor cytotoxicity in HEK293 cells - 8 hour (AID 1224884); also: nearly all actives have a fitted effect of over 35% in size
In short: as §2

[17] = qHTS RealTime-Glo MT Cell Viability Assay in HepG2 cells - 16 hour (AID 1224885); also: nearly all actives have a fitted effect of over 50% in size
In short: as §6

[18] = qHTS RealTime-Glo MT Cell Viability Assay in HEK293 cells - 24 hour (AID 1224886)
In short: as §1

[19] = A CellTox Green Cytotoxicity Assay to monitor cytotoxicity in HepG2 cells - 40 hour (AID 1224879); also: nearly all actives have a fitted effect of over 40% in size
In short: as §5

[20] = qHTS RealTime-Glo MT Cell Viability Assay in HEK293 cells - 8 hour (AID 1224887)
In short: as §4
% is scaled to controls: 0 for no effect and ±100 for the full control effect.

CC(=O)SC[C@@H](C)C(=O)N1CCC[C@H]1C(=O)N[C@@H](Cc1ccccc1)C(=O)O
inactive: outcome [1] | outcome [2] | outcome [3] | Potency [4] | outcome [5] | outcome [6] | max response [7] 3.03% | Potency [8] | Potency [9] | outcome [10] | Potency [11] | Potency [12] | Potency [13] | Potency [14] | Potency [15] | Potency [16] | outcome [17] | outcome [18]

C[C@H]1COc2c(C3(N)CC3)c(F)cc3c(=O)c(C(=O)O)cn1c23
inactive: outcome [1] | outcome [2] | outcome [3] | Potency [4] | outcome [5] | outcome [6] | max response [7] 1.9% | Potency [8] | Potency [9] | outcome [10] | Potency [11] | Potency [19] | Potency [12] | Potency [13] | Potency [14] | Potency [15] | Potency [16] | outcome [17] | outcome [18] | outcome [20]

COc1cnc(NS(=O)(=O)c2ccc(N)cc2)nc1
inactive: outcome [1] | outcome [2] | outcome [3] | Potency [4] | outcome [5] | outcome [6] | max response [7] 3.91% | Potency [8] | Potency [9] | outcome [10] | Potency [11] | Potency [12] | Potency [13] | Potency [14] | Potency [15] | Potency [16] | outcome [17] | outcome [18] | outcome [20]

CCCc1ccc(O)c(OC)c1
inactive: outcome [1] | outcome [2] | outcome [3] | Potency [4] | outcome [5] | outcome [6] | max response [7] 6.36% | Potency [8] | Potency [9] | outcome [10] | Potency [11] | Potency [19] | Potency [12] | Potency [13] | Potency [14] | Potency [15] | Potency [16] | outcome [17] | outcome [18] | outcome [20]

CCOC(=O)c1ccc(N(C)C)cc1
inactive: outcome [1] | outcome [2] | outcome [3] | Potency [4] | outcome [5] | outcome [6] | max response [7] -8.74% | Potency [8] | outcome [10] | Potency [11] | Potency [19] | Potency [12] | Potency [13] | Potency [14] | Potency [15] | Potency [16] | outcome [17] | outcome [18]

CC1(C)CC(N)CC(C)(C)N1
inactive: outcome [1] | outcome [2] | outcome [3] | Potency [4] | outcome [5] | outcome [6] | max response [7] 16.7% | Potency [8] | Potency [9] | outcome [10] | Potency [11] | Potency [13] | Potency [14] | Potency [15] | Potency [16] | outcome [17] | outcome [18] | outcome [20]

C=CCCCCCCCCCCCCCC
inactive: activity change, negative = cytotoxic [1] -0.171% [at 15.8 µM] | cytotoxicity [2] -0.258% [at 15.8 µM] | activity change, negative = cytotoxic [3] -8.43% [at 15.8 µM] | cytotoxicity increase [4] 0.351% [at 15.8 µM] | activity change, negative = cytotoxicity [5] -2.4% [at 15.8 µM] | viability change, negative = cytotoxic [6] 2.93% [at 15.8 µM] | max response [7] 0.625% | activity change [8] -0.0594% [at 15.8 µM, stronger effect = higher value] | cytotoxicity increase [9] 2.79% [at 15.8 µM] | activity change, negative = cytotoxic [10] -5.43% [at 15.8 µM] | cytotoxicity [11] 1.07% [at 15.8 µM] | cytotoxicity increase [19] -1.48% [at 15.8 µM] | activity change, negative = cytotoxicity [12] -0.897% [at 15.8 µM] | cytotoxicity increase [13] -0.422% [at 15.8 µM] | cytotoxicity [14] 7.56% [at 15.8 µM] | cytotoxicity increase [15] -0.009% [at 15.8 µM] | cytotoxicity increase [16] 2.81% [at 15.8 µM] | activity change, negative = cytotoxic [17] -0.802% [at 15.8 µM] | activity change, negative = cytotoxicity [18] -1.45% [at 15.8 µM] | activity change, negative = cytotoxicity [20] -3.89% [at 15.8 µM]

C/C=C(\C)C(=O)OC/C=C(\C)CCC=C(C)C
inactive: outcome [1] | outcome [2] | outcome [3] | Potency [4] | outcome [5] | outcome [6] | max response [7] 7.26% | Potency [8] | Potency [9] | outcome [10] | Potency [11] | Potency [12] | Potency [13] | Potency [14] | Potency [15] | Potency [16] | outcome [17] | outcome [18] | outcome [20]

C/C=C/C(=O)CCCC
inactive: outcome [1] | outcome [2] | outcome [3] | Potency [4] | outcome [5] | outcome [6] | max response [7] 0.74% | Potency [8] | Potency [9] | outcome [10] | Potency [11] | Potency [19] | Potency [12] | Potency [13] | Potency [14] | Potency [15] | Potency [16] | outcome [17] | outcome [18] | outcome [20]

CCCCCCC(=O)c1ccccc1
inactive: outcome [1] | outcome [2] | outcome [3] | Potency [4] | outcome [5] | outcome [6] | max response [7] -0.886% | Potency [8] | Potency [9] | outcome [10] | Potency [11] | Potency [12] | Potency [13] | Potency [14] | Potency [15] | Potency [16] | outcome [17] | outcome [18] | outcome [20]

CCNC(=O)C(C)OC(=O)Nc1ccccc1 (stereo not drawn)
inactive: outcome [1] | outcome [2] | outcome [3] | Potency [4] | outcome [5] | outcome [6] | max response [7] -1.79% | Potency [8] | Potency [9] | outcome [10] | Potency [11] | Potency [19] | Potency [12] | Potency [13] | Potency [14] | Potency [15] | Potency [16] | outcome [17] | outcome [18] | outcome [20]

CCCCCCCCCCCCCCBr
inactive: outcome [1] | outcome [2] | outcome [3] | Potency [4] | outcome [5] | outcome [6] | max response [7] -1.85% | Potency [8] | outcome [10] | Potency [11] | Potency [19] | Potency [12] | Potency [13] | Potency [14] | Potency [15] | Potency [16] | outcome [17] | outcome [18] | outcome [20]

CO/N=C(\C(=O)O)c1csc(NC(=O)CCl)n1
inactive: outcome [1] | outcome [2] | outcome [3] | Potency [4] | outcome [5] | outcome [6] | max response [7] 0.384% | Potency [8] | outcome [10] | Potency [11] | Potency [19] | Potency [12] | Potency [13] | Potency [14] | Potency [15] | Potency [16] | outcome [17] | outcome [18]
